# Screening data deposited in PubChem BioAssay by several laboratories.
# An excerpt weighted towards active compounds, which were near 0.96% of everything screened.
# sEH inhibitor: blocks human soluble epoxide hydrolase activity; recombinant human sEH enzymatic activity assay; actives 0.34% (n = 91,000); inhibition, % at 2 µM; in the data active = inhibition above about 80%
# Target sequence (P34913 whole entry, looked up): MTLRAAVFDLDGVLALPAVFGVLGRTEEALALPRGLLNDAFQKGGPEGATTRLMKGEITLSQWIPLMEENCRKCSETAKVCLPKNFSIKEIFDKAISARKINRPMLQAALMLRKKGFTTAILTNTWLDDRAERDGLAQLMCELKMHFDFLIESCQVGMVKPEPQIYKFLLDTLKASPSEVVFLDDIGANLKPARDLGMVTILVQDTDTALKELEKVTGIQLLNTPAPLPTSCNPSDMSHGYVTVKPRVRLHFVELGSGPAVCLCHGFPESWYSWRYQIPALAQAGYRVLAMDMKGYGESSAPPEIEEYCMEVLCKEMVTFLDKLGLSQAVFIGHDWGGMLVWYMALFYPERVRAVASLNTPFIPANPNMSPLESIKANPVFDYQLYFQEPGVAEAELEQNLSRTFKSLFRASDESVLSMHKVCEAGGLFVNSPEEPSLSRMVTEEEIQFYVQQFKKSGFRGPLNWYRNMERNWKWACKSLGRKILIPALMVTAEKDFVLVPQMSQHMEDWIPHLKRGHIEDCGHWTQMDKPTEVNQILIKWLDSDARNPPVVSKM
# F-actin modifier: modifiers of cytoskeleton assembly | HUVEC TNFa F-actin phalloidin imaging, high content | inhibition, % at 2 µM | actives 0.18% (n = 91,000) | AID 836;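 active = inhibition above the batch mean plus 3 SD and confirmed as a hit by visual image inspection, cut at about 30% in these data, passing the limit was not always enough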
# sEH activator: activators of human soluble epoxide hydrolase; purified human sEH enzymatic activity, activator screen; activation, % at 2 µM; actives 0.04% (n = 91,000); in the data active = activation above about 37%
# E-sel TNF inh: blocks E-selectin expression induced by TNF alpha; HUVEC TNFa-induced E-selectin immunofluorescence, high content; inhibition, % at 2 µM; actives 0.71% (n = 120,000); AID 1246;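 active = inhibition above the batch mean plus 3 SD, and confirmed as a hit on visual image review, cut at about 43% in these data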;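 note: 0% = TNF-stimulated DMSO wells and 100% = unstimulated control wells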
# SDO1 yeast rescue: sdo1-depleted yeast growth rescue. z-score at 10 µM. actives 0.21% (n = 140,000). S. cerevisiae sdo1-depleted JHY4D growth rescue, OD600 30 h; hits give high values; pdr5 snq2 efflux-pump mutant strain;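 active = z-score above 3 at both the 24 hr and the 30 hr optical density reads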;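 note: z-score against mean and SD of all compound wells on the same plate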
# Phagocyt inh: blocks phagocytosis by macrophages. J774A.1 macrophage IgG-bead phagocytosis, imaging. inhibition, % at 5 µM. actives 0.07% (n = 110,000);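 active = inhibition above the mean of the plate negative controls plus 5 SD, cut at about 13% in these data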;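 note: phagocytic index as fraction of beads internalized from green versus red external bead signal; plate controls were DMSO negative control for no effect and cytochalasin-D positive control for full effect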
# * marks the source's active call; other numbers are inactive results; / = no result given; + = active, no number; [ ] = remark or other dose.
SMILES,sEH inhibitor,F-actin modifier,sEH activator,E-sel TNF inh,SDO1 yeast rescue,Phagocyt inh
Cc1ccc(OCCN2C(=O)S/C(=C\c3ccc(C)o3)C2=O)cc1,/,/,/,/,0.03,-6.4
CCOC(=O)CS(=O)(=O)c1nc(-c2ccccc2)cc(C(F)(F)F)n1,-0.2,-1.8,2.7,67.1*,-1.51,-0.7
Cc1cccc(NC(=S)Nc2ccccn2)c1C,/,/,/,62.1*,-0.51,-5.1
CC(C)Oc1ccccc1-c1nc(SCC(=O)O)n[nH]1,-13.7,-7.0,17.4,-5.9,0.48,-0.7
COc1ccc(C(=O)NC(NC(=O)c2ccc(OC)c(OC)c2)c2ccccc2F)cc1OC,/,/,/,-17.2,-1.07,1.9
CCN(CC)CCNC(=O)CS(=O)Cc1nc(-c2ccccc2Cl)oc1C (stereo unspecified),-6.8,-8.8,7.4,70.9*,0.76,0.0
Cc1ccc(C(=O)NCC2CCCO2)cc1N1CCCC1=O (stereo unspecified),-21.7,2.1,21.2,66.1*,0.43,1.6
C=CCn1c(COc2cccc(C)c2C)nnc1SCC(=O)N1CCN(c2ccccc2)CC1,/,/,/,68.5*,-1.03,-2.6
O=C(/C=C/c1ccccc1)Nc1ncn[nH]1,5.7,9.6,-5.3,60.0*,0.69,-0.9
Cc1ccccc1-n1ccnc1SCC(=O)O,-9.7,-8.5,7.7,65.1*,0.56,-0.5
CCC(C)Oc1cccc(OCCCCN2C(=O)NC(C)(C)C2=O)c1 (stereo unspecified),3.8,100.0*,-1.3,-0.4,-0.47,-1.6
CCCS(=O)(=O)c1nnnn1-c1cccc(OC)c1,/,/,/,98.4*,-1.72,0.1
CCOC(=O)C(C)Oc1cccc2c(=O)n(CC(=O)Nc3cccc(OC)c3)ccc12 (stereo unspecified),-17.2,-17.9,16.0,66.7*,1.25,-0.7
Cc1ccc(S(=O)(=O)N2CCN(C(=O)CSc3ncc(C(F)(F)F)cc3Cl)CC2)cc1,-3.6,-5.4,2.4,8.5,-0.61,6.2
c1ccc(-n2c(-c3ccncc3)nnc2-c2ccco2)cc1,-14.7,0.7,12.8,-9.8,0.42,-0.2
C1=C(c2ccc(-c3ccccc3)cc2)Nc2ncnn2C1c1ccco1 (stereo unspecified),1.9,1.6,-3.2,64.5*,-0.75,-2.3
CCCNc1c(NC(C)=O)c(=O)oc2ccccc12,/,/,/,/,0.05,-1.2
Cc1ccc2cc(C#N)c(N3CCCC3)nc2c1C,10.4,0.7,-5.7,100.0*,2.02,0.1
O=C(CCl)N1N=C(c2ccco2)CC1c1cccs1 (stereo unspecified),/,/,/,69.7*,-1.76,-10.6
CCOc1ccccc1CNC(=O)c1cc2oc3ccccc3c2n1CC,2.1,-3.0,-1.9,/,-0.07,185.6*
Cn1c(=O)[nH]c(=O)c2c1nc(N1CCCCCC1)n2CCSc1nc2ccccc2[nH]1,/,-38.4,/,-8.0,1.37,0.7
O=C(/C=C/c1ncc(C(F)(F)F)cc1Cl)OCc1ccccc1,-8.9,-12.6,12.5,-72.6,-0.17,-0.5
COCCCNC(=S)NC1CC2CCCC(C1)N2Cc1ccco1 (stereo unspecified),-4.6,67.9*,5.7,-12.3,0.84,-0.8
CCCOc1ccc(NC(=O)C(=O)NCCCn2ccnc2)cc1,/,/,/,77.7*,1.68,-6.2
CCCCOC(=O)N/N=C/C=C/c1ccccc1,/,/,/,/,0.54,-2.9
SMILES,sEH inhibitor,F-actin modifier,sEH activator,E-sel TNF inh,SDO1 yeast rescue,Phagocyt inh
CCN(CC)c1ccc(/C=C2\CCC(/C=C(\C#N)C(=O)Nc3ccccc3F)=C2N2CCOCC2)cc1,/,/,/,-9.6,0.91,+[fluoresces]
Cc1cccc(-n2ncc3c(NCc4ccc5c(c4)OCO5)ncnc32)c1,4.2,-15.9,-6.5,-13.9,-1.76,5.1
CCCn1c(=O)c2ccccc2n2c(SCC(=O)NCc3cccs3)nnc12,-7.8,78.9*,6.4,-6.7,-0.24,-0.1
O=c1[nH]c2cc(NCCO)c([N+](=O)[O-])cc2[nH]1,/,/,/,72.6*,/,/
CCOC(=O)c1sc(=N)n(-c2ccc(OC)cc2)c1C,-2.1,18.0,1.6,64.2*,0.04,/
CCOC(=O)N1CCC(N(CCCOC)C(=O)Nc2ccc(CC)cc2)CC1,5.8,-6.9,-6.5,15.3,-0.44,-0.9
C=CCc1ccccc1OCC(O)CNC (stereo unspecified),1.6,66.9*,-1.6,4.3,-0.24,-0.7
c1csc(C(c2nnnn2C2CCCC2)N2CCCC3(CCCCC3)C2)c1 (stereo unspecified),-8.2,-6.0,10.6,56.6*,-0.13,2.0
O=C(Nc1ccc(Cl)cc1)Nc1nnc(CSc2ccc(Cl)cc2)s1,/,/,/,64.0*,1.32,/
CC(=O)NC1CC2CCCC(C1)N2C(=O)Nc1ccc(Cl)c(C(F)(F)F)c1 (stereo unspecified),87.4*,-12.5,-87.5,55.5,-0.83,0.6
Cc1cccc(-n2ccnc2SCC(=O)O)c1C,/,/,/,17.3,/,/
CCCCNC(=O)C1CC(c2cccc([N+](=O)[O-])c2)=NO1 (stereo unspecified),-8.4,10.6,9.7,-21.7,-0.46,-1.7
O=S(=O)(Cc1ccccc1Cl)N1CCN(Cc2ccc3c(c2)OCO3)CC1,1.5,47.3*,-2.2,-17.6,-2.3,3.6
Cc1cc(NC(=O)CSc2nnnn2C)n(-c2ccccc2)n1,6.1,34.6*,-3.3,13.7,0.89,/
CCC(=O)NCCCc1nc2ccccc2n1Cc1ccccc1F,/,/,/,-31.2,/,/
COc1ccc(-n2cc(-c3ccc(C)cc3)[n+]3c2SCC3)cc1,/,/,/,/,0.41,-8.0
COc1cc(CC(NC(C)=O)C(=O)NC2CCN(c3c4c(nc5ncnn35)CCC4)CC2)cc(OC)c1 (stereo unspecified),/,/,/,15.8,/,/
CON1C(=O)C(=O)N(OC)C(C)(C)C1(C)C,/,/,/,-40.1,0.31,-13.2
COc1cccc(C2/C(=C(\O)c3ccc(OC)c(OC)c3)C(=O)C(=O)N2c2cc(C)on2)c1 (stereo unspecified),/,-22.1,/,/,0.44,/
Cc1ccccc1NC(=S)N(C)Cc1cn(C)c2ccccc12,/,/,/,/,-1.1,-13.4
COc1ccccc1N1CCN(C(=O)CSc2nnc3c4ccccc4nc(Cc4ccccc4)n23)CC1,/,/,/,0.1,0.19,-9.3
Cc1cccc(NC(=S)N(CCCN2CCOCC2)C(C)c2cc3ccccc3o2)c1C (stereo unspecified),/,/,/,-12.0,/,/
CCn1nnnc1SCC(=O)N1CCCc2ccccc21,-7.8,1.3,14.0,-10.0,0.09,/
Cc1cccc(NC(=O)CCSc2nc(C)cc(C)n2)c1,-8.1,-26.2,8.9,75.8*,0.22,-2.7
N#Cc1cc2sc3nnc(-c4ccncc4)n3c2cc1C#N,/,/,/,57.5*,-1.28,-1.3
SMILES,sEH inhibitor,F-actin modifier,sEH activator,E-sel TNF inh,SDO1 yeast rescue,Phagocyt inh
Cc1ccc(N2CC(C(=O)Nc3ccccc3C(=O)NC3CCCCC3)CC2=O)cc1C (stereo unspecified),-7.1,-5.9,8.3,-11.2,/,/
COc1ccc(S(=O)(=O)Cc2ccc(C(=O)N3CCOCC3)o2)cc1,/,/,/,95.4*,-0.24,1.6
Cc1cc2nc(-c3ccc(NC(=O)C(C)C)cc3)oc2cc1C,-17.3,-1.3,15.1,2.3,-0.36,-3.7
COc1ccc(C(c2nnnn2Cc2ccccc2)N2CCN(c3nc4ccccc4s3)CC2)cc1 (stereo unspecified),/,/,/,68.9*,-0.68,-0.4
O=[N+]([O-])c1cnccc1Nc1ccc(F)cc1,10.5,84.7*,-13.5,6.5,-1.07,/
Cc1ccc(C)n1NC(=O)c1ccccc1,1.5,-10.5,-1.5,3.0,0.59,/
